Bioassay records deposited in PubChem BioAssay by National Center for Advancing Translational Sciences (NCATS).
HT1080 IDH1KD tx = kills HT-1080 cells with IDH1 knockdown. Potency, µM (doses to about 46.1 µM), without a hit: at the top dose activity, negative = toxicity, hits mostly cytotoxic. HT-1080 IDH1 knockdown viability, ATP luminescence, 48 h. hit rate 2% among 360,000;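 also: potency is read from the fitted curve at half-maximal effect; 0% = DMSO wells and -100% = cell-free medium wells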
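Using the IDH1-knockdown HT-1080 line run in the same batch and compound series as the NT line, viability after 48 h at 37 °C was determined by CellTiter-Glo luminescence and expressed as % activity.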
IL-1B inflam inh = blocks inflammasome-driven IL-1 beta release | THP-1 LPS/ATP IL-1B secretion, AlphaLISA, 16 h; hits give low values | activity change, % at 57.5 µM | hit rate 4.7% among 360,000 | AID 743279; in the data active = activity change below about -50%; inconclusive = mostly about -30% to -49%
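Secreted IL-1B measured by AlphaLISA bead assay after 16 h compound exposure of THP-1 cells; compounds (final up to 57.5 uM) added 1 h before LPS (250 ng/mL) and ATP (1.25 mM) stimulation; lower signal means less secretion.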
TDP1 cell CPT = growth inhibition of DT40 Tdp1-/-;hTDP1 cells with camptothecin (screen for TDP1 inhibitors); Potency, µM (series often up to 46.2 µM), for the others: at the top dose activity change, negative = growth inhibition, hits mostly inhibitors; hit rate 12% among 420,000; chicken DT40 Tdp1-/-;hTDP1 cells + 20 nM CPT, ATP luminescence, 48 h; also: potency is read from the fitted curve at half-maximal effect; nearly all actives have a fitted effect of over 55% in size
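Chicken DT40 Tdp1-/- cells stably complemented with human TDP1 were seeded at 400 cells/well in medium containing 20 nM camptothecin, exposed to pin-transferred compounds, and grown at 37 °C for at least 48 hr. Viability was read as ATP luminescence.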
HT1080NT lethal = kills 2HG-producing HT-1080-NT fibrosarcoma cells. AID 686970. HT-1080-NT fibrosarcoma viability, CellTiter-Glo ATP luminescence, 48 h. hit rate 1.6% among 360,000. Potency, µM (series often up to 46.1 µM), inactives show at the top dose activity, negative = less viability, most hits filed as cytotoxic;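 also: NT is the 2HG producing partner of a matched IDH1 knockdown line; potency is read from the fitted curve at half-maximal effect; 0% = DMSO-treated cells and -100% = media-only wells without cells; nearly all actives have a fitted effect of over 55% in size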
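Viability by CellTiter-Glo luminescence after 48 h compound exposure at 37C of HT-1080-NT cells (750/well, RPMI, 5% FBS). % activity scaled between DMSO wells and medium-only wells, then curve-fitted and categorized by curve class.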
ELG1 repair inh = ELG1-dependent DNA repair inhibition. hit rate 2.3% among 330,000. Potency, µM (doses to about 46.1 µM), without a hit: at the highest dose activity change, negative = inhibition, most hits filed as inhibitors. HEK293T ELG1-luciferase reporter, luminescence, 16 h; DNA damage induced by 5-fluorouridine; also: potency is read from the fitted curve at half-maximal effect; nearly all actives have a fitted effect of over 55% in size
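Luminescence from the luciferase reporter, measured 30 min after ONE-Glo reagent at room temperature, was the read-out. Beforehand, 2,000 cells per well were exposed for 16 hr at 37 °C to 5-fluorouridine together with compound or vehicle.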
DT40 TDP1 no CPT = qHTS for Inhibitors of human tyrosyl-DNA phosphodiesterase 1 (TDP1): qHTS in cells in absence of CPT; DT40 Tdp1-/- hTDP1 cells, no CPT, ATP luminescence, 48 h; Potency, µM (series often up to 46.2 µM), inactives show top-dose activity change, negative = growth inhibition, actives largely listed as inhibitors; hit rate 15% among 420,000; also: potency is read from the fitted curve at half-maximal effect; nearly all actives have a fitted effect of over 55% in size
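Readout: luminescence from CellTiter-Glo after 30 min in the dark at RT. Cells: DT40 Tdp1-/- with stable hTDP1, 400/well. Exposure: compounds alone, ≥48 hr, 37 °C.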
Numbers without * were called inactive; u = inconclusive; x = not tested or not shown; [ ] = dose if it differs, or a comment. A selection: hits, their analogues and other compounds. The true share with any hit is near 19%. Unless noted, calls follow the shape of the dose curve; as a rule, active = well fitted curve in the direction sought with a large enough effect; inconclusive = small, poorly fitted or top-dose-only effect, or another doubt; inactive = no such curve, though single readings can be large; an effect the other way counts as inactive or inconclusive. Unless noted, % is scaled to controls: 0 for no effect and ±100 for the full control effect.

SMILES	HT1080 IDH1KD tx	IL-1B inflam inh	TDP1 cell CPT	HT1080NT lethal	ELG1 repair inh	DT40 TDP1 no CPT
C[C@H](c1ccccc1)N1C[C@H](COCc2ccccc2)Oc2cc(N3CCC[C@@H]3CO)ccc2S1(=O)=O	-28.8%	u	u	u	x	u
COc1ccc(/C(C)=N/NC(=O)c2nnn(-c3nonc3N)c2-c2cccs2)cc1OC	11.0%	9.7	-0.3%	-0.2%	u	11.6%
O=C(CSc1nc(-c2ccccc2)nc2c1CCCC2)c1ccc(F)cc1	x	x	3.2%	x	x	-25.0%
COc1ccccc1-c1c(C)nn2c(N3CCN(c4ccc(Cl)cc4)CC3)cc(C)nc12	x	x	-6.2%	x	x	-8.1%
O=C(COc1ccccc1-c1ccccc1)NCc1cccc(Cl)c1	-0.1%	23.3	20.6µM*	-3.6%	-19.6%	u
CC(=O)NC(Cc1ccc(I)cc1)C(=O)NCC(N)C(=O)c1ccccc1 (stereo not drawn)	1.4%	x	u	-0.5%	x	u
O=C(Nc1ccc(Br)cc1)Nc1nc2c(s1)CCCCCC2	x	x	14.6µM*	x	x	18.4µM*
COc1cccc(C2c3c(C)nn(-c4ccc([N+](=O)[O-])cc4)c3N=C3C(=O)Nc4ccccc4N32)c1 (stereo not drawn)	-7.5%	6.8	13µM*	-1.5%	u	5.8µM*
Cc1cnc(CNc2cc(-c3ccccc3CN(C)C)ncn2)cn1	x	x	-6.9%	x	x	-15.3%
CC(=O)Nc1cc(-c2nn(C)c(=O)c3ccccc23)ccc1N1CCOCC1	11.8%	16.0	26.5%	-1.3%	u	5.5%
COc1ccc(-n2ncc(C(=O)NC3CC3)c2C2CCN(C(=O)OC(C)(C)C)CC2)cc1	7.2%	14.2	-20.2%	5.1%	3.9%	-0.7%
Cc1c(C(=O)NCC2CCCN(C)C2)cnn1-c1ncc2c(n1)-c1ccccc1CCC2 (stereo not drawn)	x	x	-5.2%[9.04 µM]	x	x	-11.7%
COc1ccccc1Cc1c(-c2ccc(C)cc2)nc2ccc(Br)cn12	-6.6%	-23.7	20.6µM*	-18.2%	x	23.1µM*
CCc1ccc(NCc2cc3c(C)nn(-c4ccccc4)c3[nH]c2=O)cc1	-19.5%	19.3	20.6µM*	u	u	12.6µM*
COc1ccc(CCNC(=S)c2ccccc2)cc1OC	-5.5%	u	20.6µM*	-3.4%	u	u
Cc1cn(C)c(CC(=O)NCc2ccccc2Cl)c1C(=O)O	x	x	4.5%	x	x	1.7%
COc1ccc(CC2S/C(=N/N=C/c3ccc(O)cc3)NC2=O)cc1 (stereo not drawn)	-1.9%	4.2	4.7%	-6.7%	u	-18.1%
CCCOc1ccc(C2c3c(oc4ccc(F)cc4c3=O)C(=O)N2CCc2ccc(OC)cc2)cc1 (stereo not drawn)	x	x	1.1%	x	x	-27.7%
C[C@@H]1COC(=O)[C@H](NC(=O)OCC2c3ccccc3-c3ccccc32)C/C=C\C[C@@H](CC(=O)N[C@@H](CO)Cc2ccccc2)C(=O)N1	0.5%	20.1	8.2µM*	0.0%	-19.1%	8.2µM*
O=CNc1cc(-c2ccc(C(=O)NC3CC3)cc2)cn2c(-c3ccc(F)cc3)cnc12	8.2µM*	-77.9*	23.1µM*	u	x	23.1µM*
CC(C)CNC(=O)C1(C)CCCN1Cc1ccccc1OC(F)F (stereo not drawn)	2.8%	-5.4	20.6µM*	-10.5%	x	23.1µM*
CCc1cccc(C)c1NC(=O)C(CC)n1nc(C)c2c(C)n(-c3ccccc3)nc2c1=O (stereo not drawn)	x	x	-21.5%	x	x	-23.4%
CCOc1ccc(CN(C)C(C)C(=O)Nc2ccc([N+](=O)[O-])cc2Cl)cc1OC (stereo not drawn)	-24.5%	23.9	16.4µM*	-17.9%	14.6µM*	u
CCC(C)NCCOCCOc1ccc(Br)cc1 (stereo not drawn)	-1.3%	u	u	-16.7%	-1.4%	23.1µM*
CC[C@]12c3[nH]c4cc(-c5ccco5)ccc4c3CCN1C(=O)[C@@H](CC(=O)NCc1cccc(C(F)(F)F)c1)C[C@@H]2C(=O)N1CCN(C(=O)C2CC2)CC1	u	0.0	16.4µM*	-25.6%	u	u
SMILES	HT1080 IDH1KD tx	IL-1B inflam inh	TDP1 cell CPT	HT1080NT lethal	ELG1 repair inh	DT40 TDP1 no CPT
COc1ccc(C(=O)c2oc3ccccc3c2NC(=O)COc2ccccc2)cc1	x	x	6.1%	x	x	u
Cc1ccc(N=C2C(=O)Nc3ccccc32)cc1C	7.2%	-8.5	7.8%	0.9%	-2.7%	6.8%
COc1ccc(C2N=C(N)N=C(N)N2c2ccc(C)cc2)cc1 (stereo not drawn)	-15.8%	u	6.51µM*	0.0%	-2.9%	u
Cc1ccc(C(=O)N2CCC2(C)C(=O)NC(C)C)cc1 (stereo not drawn)	12.3%	-5.4	-5.8%	9.8%	x	19.5%
Cc1cc(C(=O)N2CCOc3ccc(CN4CCC(Oc5cccnc5)CC4)cc3C2)c(C)o1	x	x	-2.4%[9.04 µM]	x	x	u
Cc1ccc(CS(=O)(=O)Cc2ccc(C(=O)NCCCN3CC(C)CC(C)C3)o2)cc1 (stereo not drawn)	0.3%	u	-10.8%	-0.8%	19.0%	25.7%
O=C1/C(=C/c2ccc(O)cc2)COc2ccccc21	u	-104.3*	-0.4%	u	u	-16.6%
C=CCOC(=O)C1=C(C)OC(N)=C(C#N)C1c1c(C)nn(-c2ccccc2)c1Cl (stereo not drawn)	-2.4%	-12.5	u	0.7%	0.6%	9.2µM*
CCC1=Nc2cc(C(=O)NCc3ccccc3Cl)ccc2Sc2ccc(C)cc21	x	x	5.17µM*	x	x	3.26µM*
CCc1ccc(NC(=O)CN(CC(=O)Nc2ccc(CC)cc2)CC(C)O)cc1 (stereo not drawn)	-6.1%	-20.4	u	-22.9%	u	u
CSc1ccc(CCNC(=O)CCc2c(C)nc3cc(-c4ccccc4)nn3c2C)cc1	x	x	-22.5%	x	x	-23.8%
